# Source: PubChem BioAssay
# IDE act: human IDE activators in live cells, primary screen, fluorescence polarization, HEK cells, FAbeta-B substrate. Insulin-degrading enzyme (Homo sapiens), P14735. FAbeta-B cleavage; 0% vehicle, 100% cell-free pure enzyme wells. activation, % at 5.96 µM. 340,000 compounds, 0.073% hits. AID 493087, 2011;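 active means activation above the mean of all tested compounds plus 3 SD, set per screening campaign, cut at about 17% in these data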
# Target sequence (P14735 whole entry, looked up): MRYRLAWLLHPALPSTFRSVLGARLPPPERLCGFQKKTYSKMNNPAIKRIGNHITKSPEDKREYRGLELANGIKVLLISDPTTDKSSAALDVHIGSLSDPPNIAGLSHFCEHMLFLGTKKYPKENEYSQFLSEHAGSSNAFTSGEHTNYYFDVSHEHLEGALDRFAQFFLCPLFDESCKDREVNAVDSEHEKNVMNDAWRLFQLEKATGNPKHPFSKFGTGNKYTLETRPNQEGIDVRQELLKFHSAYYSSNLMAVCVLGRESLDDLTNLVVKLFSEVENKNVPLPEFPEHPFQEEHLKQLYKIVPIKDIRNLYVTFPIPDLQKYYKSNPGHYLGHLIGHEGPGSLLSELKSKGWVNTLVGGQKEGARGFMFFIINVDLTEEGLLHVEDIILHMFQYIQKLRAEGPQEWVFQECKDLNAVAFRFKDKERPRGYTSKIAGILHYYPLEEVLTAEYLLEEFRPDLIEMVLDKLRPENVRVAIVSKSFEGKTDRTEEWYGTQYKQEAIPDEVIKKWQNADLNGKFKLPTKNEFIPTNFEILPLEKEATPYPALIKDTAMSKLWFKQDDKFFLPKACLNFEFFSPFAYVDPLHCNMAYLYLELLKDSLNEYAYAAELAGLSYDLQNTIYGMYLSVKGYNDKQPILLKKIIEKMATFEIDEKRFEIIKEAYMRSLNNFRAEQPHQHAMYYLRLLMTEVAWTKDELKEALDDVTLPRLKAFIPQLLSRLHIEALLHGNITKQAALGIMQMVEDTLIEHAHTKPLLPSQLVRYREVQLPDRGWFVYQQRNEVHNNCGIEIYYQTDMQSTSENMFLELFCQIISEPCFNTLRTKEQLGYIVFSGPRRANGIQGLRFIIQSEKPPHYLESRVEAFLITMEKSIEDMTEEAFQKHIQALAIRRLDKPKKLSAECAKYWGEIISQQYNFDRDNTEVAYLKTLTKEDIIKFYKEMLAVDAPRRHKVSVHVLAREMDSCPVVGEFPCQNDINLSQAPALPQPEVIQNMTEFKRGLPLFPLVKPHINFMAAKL
# IDE inh: human IDE inhibitors in live cells, primary screen, fluorescence polarization, HEK cells, FAbetaB substrate | Insulin-degrading enzyme (Homo sapiens), P14735 | FAbetaB cleavage | inhibition, % at 5.59 µM | 320,000 compounds, 0.41% hits | AID 434962, 2010;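 active means percent inhibition above the average of all tested compounds plus 3 SD, set per screening campaign, cut at about 16% in these data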;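 further: IDE supplied by intact live HEK cells; FP after avidin binding of uncleaved biotin substrate so inhibition keeps polarization high; 0% = DMSO wells and 100% = 60 µM reference IDE inhibitor Ii1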
# Calb FLC: C. albicans growth inhibition with fluconazole, primary screen, CaCi-2 strain, Alamar Blue fluorescence; 300,000 compounds, 0.57% hits; growth inhibition, % (concentration not given with the values); C. albicans CaCi-2 (fluconazole-resistant clinical isolate) + fluconazole, 48 h;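 active means growth inhibition above about 58% in most replicates, limit read from the data, passing the limit was not always enough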;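 further: all wells also contain fluconazole at 8 µg/ml as a sub-toxic cotreatment; 0% = median of DMSO wells and 100% = median of geldanamycin control wells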
# Rin1-Abl PPI inh: inhibitors of Rin1-Abl protein binding, primary screen, biochemical, TR-FRET; 360,000 compounds, 0.4% hits; Tyrosine-protein kinase ABL1 (Homo sapiens) + Ras and Rab interactor 1 (Homo sapiens), …; inhibition, % at 7.35 µM; in the data active means inhibition above about 5%, passing the limit was not always enough
# Rpn11 block: Rpn11 (PSMD14) deubiquitinase inhibitors, primary screen, biochemical, fluorescence polarization, uHTS; 26S proteasome non-ATPase regulatory subunit 14 (Homo sapiens), O00487; human 26S proteasome, Ub4-pepOG fluorescence polarization; 20S core pre-blocked with epoxomicin; inhibition, % at 20 µM; 360,000 compounds, 0.59% hits; AID 588493, 2011;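 active means inhibition at 20 µM, scaled to each plate's controls, above about 33%, limit read from the data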
# TPT1 inh: Candida albicans TPT1 enzyme inhibitors, primary screen, biochemical, fluorescence polarization. recombinant caTPT1, FP RNA substrate dephosphorylation. inhibition, % at 5 µM. 300,000 compounds, 0.81% hits. tRNA 2'-phosphotransferase TPT1 (Candida albicans SC5314);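 active means inhibition above the mean of all tested compounds plus 3 SD, set per screening campaign, cut at about 24% in these data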;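 further: plate controls were DMSO alone for no effect and ferristatin control at 100 nM for full effect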
# Rpn11 inh conf: Rpn11 (PSMD14) deubiquitinase inhibitors, confirmation, biochemical, fluorescence polarization, single concentration; inhibition, % at 20 µM; 1,900 compounds, 29% hits; shares compounds with Rpn11 block; purified human 26S proteasome, Ub4-pepOG fluorescence polarization; proteasome pretreated with epoxomicin
# MMP-2 counter: MMP-2 enzyme inhibition, confirmation, counter-screen for RPN11 inhibitor project, biochemical, fluorescence, single concentration | shares compounds with Rpn11 block | recombinant MMP-2, FRET peptide cleavage fluorescence | inhibition, % at 20 µM | 1,900 compounds, 4% hits | AID 602330, 2012;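 further: human MMP-2 activated beforehand with APMA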
# Thrombin inh: bovine thrombin protease inhibition, confirmation, counter-screen for Rpn11 inhibitor project, biochemical, fluorescence polarization, single concentration; shares compounds with Rpn11 block; bovine thrombin cleavage of Ub4-pepOG; inhibition, % at 20 µM; 1,900 compounds, 13% hits;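 active means mean inhibition at least 40% at 20 µM, or signal 3 deviations below plate average, so some actives read negative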;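 further: plate controls were thrombin with DMSO for no effect and buffer wells lacking thrombin for full effect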
# Active calls of the source: *; i = inactive; . = no result given. Only some compounds are listed: those with a hit (about 2.3% of all), similar ones and a draw of the others. Unless noted, no stated cut-off is given here; in the data, active means inhibition above about 40%; inactive means the rest.
SMILES,IDE act,IDE inh,Calb FLC,Rin1-Abl PPI inh,Rpn11 block,TPT1 inh,Rpn11 inh conf,MMP-2 counter,Thrombin inh
CCOc1ccc2nc(SCC(=O)N3c4ccccc4Sc4ccccc43)c(C#N)cc2c1,0,8,-2,1,59*,23,9,-29,-2
COc1ccc(N2CCN(C(c3cc(OC)ccc3OC)c3nnnn3Cc3ccco3)CC2)cc1 (stereo not drawn),-7,1,-7,-1,30*,2,-13,3,-11
O=Nc1ccc(NO)c2ccccc12,.,.,.,3,0,.,.,.,.
CCc1cc(C(=O)OC)c(NC(=O)CC2Nc3cc(C)c(C)cc3NC2=O)s1 (stereo not drawn),2,0,-4,-2,.,14,.,.,.
N#CC1=C(N)NC(=S)C(C(N)=O)C1c1ccc(Cl)cc1Cl (stereo not drawn),-26,5,-2,1,-3,-1,.,.,.
O=C(Nc1nc(-c2ccccn2)cs1)c1cc(Cl)ccc1[N+](=O)[O-],-4,-3,-2,-2,33,0,.,.,.
C#CCOc1ccc(/C=C2/C(=O)N(c3ccc(S(N)(=O)=O)cc3)N=C2C)cc1OC,.,.,.,5,-4,.,.,.,.
COc1cc(OC)cc(-c2nnc(Nc3nc4c(F)cccc4s3)o2)c1,-6,-2,115*,-7,114*,-6,76*,32,-8
COc1ccc(N2CCN(Cc3nc4scc(-c5cccs5)c4c(=O)[nH]3)CC2)cc1,-5,9,4,-3,58*,6,8,17,-11
CC(C)Cn1c(N)c(C(=O)COC(=O)c2cc(-c3ccco3)nc3ccccc23)c(=O)n(C)c1=O,-2,-5,7,1,41*,16,4,-37,10
O=C1/C(=C/c2ccc(O)c([N+](=O)[O-])c2)SC(=S)N1Cc1ccccc1,3,-2,17,2,23,15,.,.,.
O=C(CCCN1C(=O)/C(=C/c2ccc3c(c2)OCO3)SC1=S)Nc1ccc(C(=O)O)cc1,-2,2,20,3,56*,22,52*,6,21
CCN1CCN(CCCNC(=O)C2CCN(c3nnc(-n4c(C)ccc4C)s3)CC2)CC1,1,4,-4,2,3,0,.,.,.
COc1ccc(C(=O)Nc2ccc(/C(C)=N/NC(=O)c3ccncc3)cc2)cc1,-1,-3,-2,-4,85*,-1,45*,i,-5
CCOc1ccc(C(CC(=O)O)NC(=O)COc2ccc3ccccc3c2)cc1OC (stereo not drawn),-4,2,-4,5,5,-2,.,.,.
Cc1c2c(=O)n(-c3nc4ccccc4s3)nc-2cc(O)n1Cc1ccccc1,4,.,.,1,41*,.,6,-14,6
Cc1cc(SCC(=O)c2ccc(Cl)cc2)nc(=O)[nH]1,0,0,-1,0,37*,7,1,-14,-7
CCOC(=O)C1CCCN(Cc2nc3ccc([N+](=O)[O-])cc3c(=O)n2-c2ccc(OC)cc2OC)C1 (stereo not drawn),4,4,4,-2,109*,0,0,-25,-15
Cc1ccc2c(=O)n3c(nc2c1)C(Cc1ccccc1)NC(=O)c1cc(Cl)ccc1-3 (stereo not drawn),.,-3,.,.,.,.,.,.,.
